Each structure is given as a SMILES string. In all, about 96,000 compounds went through this assay and about 1,200 (1.2%) were called active. The sample as a whole holds a higher share of actives than the screen did. Values without a mark were called inactive. Rule as the data show it: active = activation fold above about 2; inactive = the rest.

In the experiment the target is Alkaline phosphatase, placental type (Homo sapiens) (UniProt P05187). Kind of experiment: PLAP enzyme activators, biochemical, luminescence, HTS (AID 696). As to conditions: purified PLAP enzyme, luminescent substrate read-out; at 20 µM; stronger effect = higher value.
Chain of Alkaline phosphatase, placental type (Homo sapiens) (P05187 whole entry, looked up): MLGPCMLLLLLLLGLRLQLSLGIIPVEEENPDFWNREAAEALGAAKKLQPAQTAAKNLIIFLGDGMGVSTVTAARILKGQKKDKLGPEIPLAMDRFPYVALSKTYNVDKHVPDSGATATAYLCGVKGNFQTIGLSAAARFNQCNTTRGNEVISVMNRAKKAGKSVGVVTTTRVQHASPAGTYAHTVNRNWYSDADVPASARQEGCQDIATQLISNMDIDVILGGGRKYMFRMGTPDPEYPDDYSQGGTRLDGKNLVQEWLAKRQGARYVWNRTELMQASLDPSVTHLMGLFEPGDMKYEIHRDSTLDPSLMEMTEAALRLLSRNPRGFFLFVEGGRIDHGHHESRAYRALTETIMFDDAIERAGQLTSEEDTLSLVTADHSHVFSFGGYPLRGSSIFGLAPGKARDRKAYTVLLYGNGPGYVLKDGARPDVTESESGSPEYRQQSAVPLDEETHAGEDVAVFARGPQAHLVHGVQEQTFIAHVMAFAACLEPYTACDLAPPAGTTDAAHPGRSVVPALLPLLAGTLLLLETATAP
`O=C1C(Cl)=C(N2CCOCC2)C(=O)N1c1ccccc1`: the activation fold was 1.
In the case of `Cc1ccc(-n2nc(N)c3c(=O)oc(N(C)C)nc32)cc1`, the activation fold was 1.1.
In the case of `O=C(CCCC(=O)N(CC(=O)NC1CCCC1)Cc1ccccc1Cl)Nc1ccccn1` it was 2 (active).
Consider `CCCCNc1ccc(C(=O)Nc2cccc(C)n2)cc1[N+](=O)[O-]`, for which the activation fold is 0.9.
Consider `C[C@H](NC(=O)OC(C)(C)C)c1nnc(SCC(=O)Nc2ccc(Br)cc2)o1`, for which the activation fold was 1.2.
With `CCCc1nc2scc(-c3ccc(C)cc3)c2c(=O)n1N`, the activation fold was 0.9.
On to `COCCn1c(C)cc(C2=NNC(=Nc3ccc(F)cc3)SC2)c1C`, for which the activation fold was 1.2.
The same measure for `O=C(CCCOc1ccccc1)NCc1ccco1`: 1.1.
As for `Cc1csc(OCC(=O)Nc2ccc(C)c(C)c2)n1`, the activation fold was 1.2.
Regarding `c1ccc2c(C[n+]3csc4ccccc43)cccc2c1`, the activation fold is 1.1.
Take `CCCc1ccc(OCC(=O)NNC(=S)NC(=O)c2ccco2)cc1`: the activation fold was 1.2.
For `C=CCN(C(=O)Cn1ncc2c1-c1cc(C)ccc1OC2)c1ccccc1`, the activation fold was 1.2.
On to `CC(C)NC(=O)NC(=O)COC(=O)c1ccc(NC(=O)CC#N)cc1`, for which the activation fold is 1.4.
`Cn1c(-c2sc3cc(C(F)(F)F)cnc3c2-c2ccccc2)n[nH]c1=S`: the activation fold was 2.6 (active).
Regarding `Cc1cc(C(=O)NCCCc2ccccc2)no1`, the activation fold is 0.9.
As for `O=C(COC(=O)c1ccc(Oc2ccccc2)cc1)Nc1nnc(-c2ccccc2)o1`, the activation fold was 2 (active).
The same measure for `O=C(Nc1cc(C(F)(F)F)ccc1Cl)c1cc2nc3c(c(C(F)(F)F)n2n1)CCCC3`: 1.6.
As for `Cc1cccc(N2C(=O)SC(N(CC(=O)O)c3cccc(C)c3)C2=O)c1` (centres undefined), the activation fold was 2.2 (active).
Consider `Oc1c(C(c2ccco2)N2CCC3(CC2)OCCO3)sc2ncnn12` (centres undefined), for which the activation fold was 1.7.
As for `COc1ccccc1NS(=O)(=O)N(C)C`, the activation fold was 0.8.
`COCCCn1c(SCc2cccc(OC)c2)nc2cc(OC)c(OC)cc2c1=N`: the activation fold was 1.5.
For `CCCCCCCC(=O)NC(Nc1ccccc1OC)C(Cl)(Cl)Cl` (centres undefined), the activation fold was 0.9.
Turning to `O=C(CN1CCN(c2ccccn2)CC1)NC1CCCCC1`, the activation fold is 1.1.
For the compound `CCCC(=O)Nc1cc(OCC)c(NC(=O)NC2CCCCC2)cc1OCC`, the activation fold is 0.9.
Take `COc1ccc(C(C)=O)cc1CN1C(=O)NC2(CCCCC2C)C1=O` (centres undefined): the activation fold was 1.
Regarding `O=C(Nc1cccc2ccccc12)N1CCN(Cc2ccc3c(c2)OCO3)CC1`, the activation fold was 2.1 (active).
For `CC(=O)NS(=O)(=O)c1ccc(NC(=S)NC(=O)C(C)(C)C)cc1`, the activation fold is 1.1.
`COc1ccc(C(=O)NNC(=O)c2cnccn2)cc1[N+](=O)[O-]`: the activation fold is 2.8 (active).
As for `O=C(CN1C(=O)C2C3C=CC(C3)C2C1=O)Nc1nc(-c2ccccn2)cs1` (centres undefined), the activation fold is 2.3 (active).
For `CCOC(=O)Cc1csc(NC(NC(=O)OCC)(C(F)(F)F)C(F)(F)F)n1`, the activation fold is 0.9.
For the compound `O=C(Nc1ncccn1)c1cccs1`, the activation fold is 0.9.
For `CCn1c(Cc2cccs2)nnc1SCC(=O)c1ccc(C)cc1`, the activation fold is 1.5.
The same measure for `Cc1occc1C(=O)NNC(=S)NCC(C)C`: 2.3 (active); for `CCOC(=O)c1c(NC(=O)CCCN2CCOCC2)sc2c1CC(C)(C)OC2`: 1.5.
Consider `N#Cc1cc([N+](=O)[O-])ccc1Oc1cccc(/C=N/NC(=O)c2ccc(Cl)cc2)c1`, for which the activation fold was 1.1.
Take `O=C(/C=C\NCC(=O)c1ccccc1)c1ccccc1`: the activation fold was 0.9.
As for `CC(=O)c1ccc(OCCN2CCOCC2)cc1`, the activation fold is 0.9.
As to `CCOC(=O)c1sc(NC(=O)CSc2nnc(-c3ccco3)o2)c(C(=O)OCC)c1C`, the activation fold is 1.
In the case of `CN1/C(=c2/s/c(=C3/C(=O)N(c4ccccc4)NC3=Nc3ccccc3)n(C)c2=O)C(C)(C)c2ccccc21` it was 0.7.
As for `Cc1occc1C(=O)Nc1nnc(-c2ccncc2)s1`, the activation fold was 1.
For the compound `c1ccc2c(c1)OCC(CNc1ncnc3nc[nH]c13)O2` (centres undefined), the activation fold was 1.6.
For `O=C(COc1ccc(Cl)cc1)N1CCN(S(=O)(=O)c2ccc(Cl)cc2)CC1`, the activation fold is 1.1.
`O=C(NCc1ccco1)c1ccc(Cn2c(=O)c3sccc3n(Cc3ccc(F)cc3)c2=O)cc1`: the activation fold was 1.3.
The same measure for `Cc1ccc(/C=N\n2c(-c3ccccc3)n[nH]c2=S)s1`: 1.3; for `CCc1c(C)nc2cc(C)[nH]n2c1=O`: 0.9; for `Cc1ccccc1C(OCC(O)CN1CCCCC1CCO)c1ccccc1` (centres undefined): 2.1 (active).
`CNC(=O)CN1C(=O)c2ccccc2S1(=O)=O`: the activation fold was 0.9.
Turning to `O=C(Nc1cccc(Cl)c1)Nc1nnc(-c2ccccc2)o1`, the activation fold is 1.1.
For the compound `CO/N=C(/CS(=O)(=O)c1ccc(Br)cc1)c1ccc(OC)cc1`, the activation fold is 1.6.
Consider `Cc1nc2nc(C)c(CCC(=O)N3CCN(c4ccccc4)CC3)c(C)n2n1`, for which the activation fold is 0.8.
Turning to `O=P(O)(CP(=O)(c1ccccc1)c1ccccc1)c1ccccc1O`, the activation fold was 1.
In the case of `CC(OC(=O)CN1C(=O)C2CCCCC2C1=O)C(=O)Nc1ncc(Cl)cc1Cl` (centres undefined) it was 0.9; in that of `Cc1cccc(N2C(=O)c3cccnc3C2=O)c1`, 1.
Regarding `COC(=O)c1ccc(NC(=O)c2ccco2)cc1`, the activation fold is 0.8.
With `Cc1ccc(C(=O)Nc2c(C#N)c(C)c(C)n2Cc2ccccc2)cc1`, the activation fold is 0.9.
Take `O=C(Nc1ccc(-n2ccnc2P(=O)(O)c2ccccc2)cc1)c1ccccc1Br`: the activation fold was 2.1 (active).
Turning to `CC1CCCN(C(C(=O)Nc2ccc(C(C)C)cc2)c2ccc3c(c2)OCO3)C1` (centres undefined), the activation fold was 1.6.
As for `Cc1c(C(=O)N2CCOCC2)[nH]c2ccc(OCc3ccccc3)cc12`, the activation fold is 2 (active).
In the case of `Cc1ccc(C(c2sc3nc(C)nn3c2O)N2CCN(c3ccc(F)cc3)CC2)cc1` (centres undefined) it was 1.7.
As to `CCN1CCC(=NNC(=O)c2ccc(C)c([N+](=O)[O-])c2)CC1`, the activation fold was 1.3.
As for `CCOc1cccc(C(=O)Nc2cnn(Cc3ccccc3)c2)c1`, the activation fold is 0.7.
In the case of `CN(Cc1nc2ccccc2c(=O)[nH]1)Cc1cc(=O)oc2ccc3ccccc3c12` it was 1.6; in that of `O=C(CN1C(=O)C2C3C=CC(C3)C2C1=O)NCCc1ccccc1Cl` (centres undefined), 0.9; in that of `O=C(c1cccs1)N1CCN(Cc2ccc3c(c2)OCO3)CC1`, 1.2.
In the case of `Cc1sc(NC(=S)NC(=O)c2cccs2)nc1-c1ccc(CC(C)C)cc1` it was 1.5; in that of `CC/C(C)=N/Nc1nc2sc3c(c2c(=O)[nH]1)CC(C)(C)OC3`, 1.1; in that of `CCOc1ccccc1N(CC(=O)NC1CCCCC1)C(=O)CCCC(=O)Nc1ccccn1`, 2 (active).
The same measure for `COc1ccccc1Nc1nc(N)nc(CN(C)C2CCCCC2)n1`: 1.3; for `O=C(Nc1ccc2c(c1)OCCO2)c1ccc(Cl)c(S(=O)(=O)N2CCCCC2)c1`: 1.7; for `CCc1ccccc1NC(=O)CSc1nnc([C@@H](NC(=O)OC(C)(C)C)C(C)CC)o1` (some centres undefined): 2 (active).
For `COC(=O)C(C)n1cnc2c(nnn2-c2cccc(Cl)c2)c1=O` (centres undefined), the activation fold was 0.9.
As for `CCN(CC)C(=O)CSC1c2ccccc2C(=O)N1c1ccccc1` (centres undefined), the activation fold is 1.1.
`Clc1ccc(-c2nnc(-c3ccccc3)nc2N2CCSCC2)cc1`: the activation fold was 1.4.
With `CC(=O)c1sc(NC(=O)c2ccc(C)cc2)nc1C`, the activation fold is 1.2.
For `Cc1ccc(SC(=O)COc2ccc(C)c(C)c2)cc1`, the activation fold is 1.
The same measure for `CCN1CCN(C(c2cccnc2)c2cc(Cl)c3cccnc3c2O)CC1` (centres undefined): 1.7; for `COc1c(F)c(F)c(C(=O)O)c(Nc2ccccc2C)c1F`: 1; for `Cc1cc(/C=C2/SC(=O)N(CC(=O)OC(C)C)C2=O)c(C)n1C`: 1.
As to `O=c1cc(N2CCN(Cc3ccccc3)CC2)c(-c2ccccc2)n[nH]1`, the activation fold was 1.
As to `COc1ccc(NC(C)=O)cc1NC(=O)CN1CCN(C2c3ccccc3-c3ccccc32)CC1`, the activation fold was 2.8 (active).
The same measure for `Cc1[nH][nH]c(=O)c1C(c1ccc(-c2ccc(Cl)cc2)o1)c1c(C)[nH][nH]c1=O`: 2.2 (active); for `COc1ccccc1-c1n[nH]c2c1[C@H](C)CC[C@H]2C(C)C`: 1.4.
The same measure for `CC1=NN(C(=O)c2ccccc2Br)C(O)(c2cccnc2)C1` (centres undefined): 1.4.
For the compound `CCC(=O)Nc1ccc(C(=O)Nc2cc(C)on2)cc1`, the activation fold was 0.9.
In the case of `Cc1cccc(N(CC(=O)N=Nc2c(O)[nH]c3ccccc23)S(C)(=O)=O)c1C` it was 1.9; in that of `COc1ccc2nc(N3CCCC(O)C3)c(C#N)cc2c1` (centres undefined), 1.8; in that of `N#C/C(=C(\O)CCl)c1nnc2n1CCCCC2`, 0.8.
Regarding `Cc1noc(C)c1C(=O)N(CC(=O)NC1CCCC1)Cc1ccccc1F`, the activation fold is 1.
As to `O=C(/C=C/NNC(=O)c1cccc(Br)c1)c1ccccc1`, the activation fold was 2 (active).
In the case of `COc1cc2c(cc1NC(=O)CN1CCN(S(=O)(=O)c3ccc(F)cc3)CC1)oc1ccccc12`, the activation fold is 2.2 (active).
`CN1CCN(S(=O)(=O)c2ccc3[nH]cc(C(=O)O)c(=O)c3c2)CC1`: the activation fold is 1.1.
The same measure for `NC(=O)c1ccsc1NC(=O)c1ccco1`: 1; for `CCOC(=O)N1CCN(C(c2cccnc2)c2ccc3cccnc3c2O)CC1` (centres undefined): 2.2 (active); for `CCCCCCNCCn1cnc2c(N)ncnc21`: 0.9.
`COc1ccc(Cl)cc1C(=O)NCc1cn(C)nc1C`: the activation fold was 1.1.
For the compound `O=C(NCCCCCCCCCNC(=O)C(F)(F)F)C(F)(F)F`, the activation fold was 0.9.
Consider `CC(C)(C)c1ccc(C(=O)CSc2ncn[nH]2)cc1`, for which the activation fold was 1.5.
In the case of `CONC(=O)c1cc(OCC(F)(F)F)ccc1OCC(F)(F)F` it was 1; in that of `Oc1c(C(c2ccccn2)N2CCOCC2)ccc2cccnc12` (centres undefined), 2.2 (active).
The same measure for `Nc1nc(SCc2ccccc2Cl)n[nH]1`: 1.5; for `Cc1ccc(CNC(=O)C2CC(c3ccccc3[N+](=O)[O-])=NO2)o1` (centres undefined): 0.9.
Turning to `Cc1cc(C)cc(OCc2nnc(SCC(=O)Nc3ccccc3)o2)c1`, the activation fold is 0.8.
In the case of `COc1ccc(C(=O)CSc2n[nH]c(N)n2)cc1` it was 1.5; in that of `O=C(Nc1ccccc1)c1cccnc1Nc1ccccc1`, 0.8.

The record behind these values is PubChem BioAssay AID696 (Sanford-Burnham Center for Chemical Genomics, 2007).
